Test results: the supplement of paper PMC11732987, “Enantioselective OTUD7B fragment discovery through chemoproteomics screening and high-throughput optimisation” (Communications Chemistry, 2025)

Columns and labels:
Experiment in all cases: log2 ratio of Biotin-Ahx-Ub-VS probe labelling (fragment/DMSO); higher = less target engagement (more negative = stronger competition), active = hit call of the paper (q ≤ 0.05, log2 ratio ≤ -1)
Conditions in all cases: compound concentration: 200 uM; treatment time: 3 h
[1] = molecular target: T1, OTUD6B (UniProt Q8N6M0)
T1 sequence (whole entry): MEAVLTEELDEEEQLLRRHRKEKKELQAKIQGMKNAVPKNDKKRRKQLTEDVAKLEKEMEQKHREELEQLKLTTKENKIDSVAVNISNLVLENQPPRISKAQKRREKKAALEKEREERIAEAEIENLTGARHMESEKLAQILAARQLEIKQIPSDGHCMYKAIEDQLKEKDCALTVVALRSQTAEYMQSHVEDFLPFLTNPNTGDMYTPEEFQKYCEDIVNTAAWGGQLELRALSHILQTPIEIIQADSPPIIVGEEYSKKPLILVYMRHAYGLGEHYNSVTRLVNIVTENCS
Procedure, shortened: (§1)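 In triplicate, 495 µg of HEK293T lysate per sample was incubated with fragment at 200 µM or vehicle for 3 h. Biotin-Ahx-Ub-VS was then added to 0.5 µM final for 1 h, and labelled DUBs were captured with NeutrAvidin, digested with LysC and trypsin, and measured by diaPASEF LC-MS/MS. Data are average log2 fragment/vehicle ratios by unpaired t-test from global-median-normalised Spectronaut label-free quantities, restricted to proteins with ≥2 unique peptides.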

[2] = molecular target: T2, OTUD7B (UniProt Q6GQQ9)
T2 sequence (whole entry): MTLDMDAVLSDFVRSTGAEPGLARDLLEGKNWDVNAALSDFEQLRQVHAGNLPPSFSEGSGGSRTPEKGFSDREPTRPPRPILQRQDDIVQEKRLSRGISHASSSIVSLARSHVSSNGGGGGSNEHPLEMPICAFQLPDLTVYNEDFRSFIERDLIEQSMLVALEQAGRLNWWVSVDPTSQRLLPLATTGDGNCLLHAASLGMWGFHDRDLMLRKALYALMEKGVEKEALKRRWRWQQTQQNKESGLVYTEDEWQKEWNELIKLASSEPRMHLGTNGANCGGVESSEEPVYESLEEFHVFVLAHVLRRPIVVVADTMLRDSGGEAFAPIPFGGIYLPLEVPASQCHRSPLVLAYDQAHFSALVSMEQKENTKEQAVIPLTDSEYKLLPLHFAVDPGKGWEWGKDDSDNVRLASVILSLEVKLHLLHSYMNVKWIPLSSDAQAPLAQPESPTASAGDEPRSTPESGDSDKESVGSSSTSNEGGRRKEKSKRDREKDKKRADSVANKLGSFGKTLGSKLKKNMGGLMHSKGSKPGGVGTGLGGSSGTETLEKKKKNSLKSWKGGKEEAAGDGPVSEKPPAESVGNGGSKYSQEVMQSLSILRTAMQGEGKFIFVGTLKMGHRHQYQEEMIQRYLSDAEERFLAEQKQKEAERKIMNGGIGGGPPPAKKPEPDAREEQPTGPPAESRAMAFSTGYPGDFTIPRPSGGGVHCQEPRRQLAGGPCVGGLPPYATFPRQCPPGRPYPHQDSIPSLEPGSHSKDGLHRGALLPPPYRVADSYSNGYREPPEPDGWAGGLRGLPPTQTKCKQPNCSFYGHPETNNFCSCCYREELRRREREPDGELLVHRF
Procedure, shortened: as §1

[3] = molecular target: PRPF8 (UniProt Q6P2Q9)
Procedure, shortened: as §1

[4] = molecular target: T3, PSMD7 (UniProt P51665)
T3 sequence (whole entry): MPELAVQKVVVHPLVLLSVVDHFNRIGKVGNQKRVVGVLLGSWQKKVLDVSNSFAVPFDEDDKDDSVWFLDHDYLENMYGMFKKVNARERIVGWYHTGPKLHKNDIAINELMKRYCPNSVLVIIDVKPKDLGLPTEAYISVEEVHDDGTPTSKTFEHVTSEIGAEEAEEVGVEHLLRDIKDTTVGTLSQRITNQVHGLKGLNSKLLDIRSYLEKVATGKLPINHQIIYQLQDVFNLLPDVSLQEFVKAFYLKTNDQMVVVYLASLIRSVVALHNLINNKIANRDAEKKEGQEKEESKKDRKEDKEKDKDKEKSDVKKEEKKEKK
Procedure, shortened: as §1

[5] = molecular target: UCHL1 (UniProt P09936)
Sequence of UCHL1 (P09936 whole entry, looked up): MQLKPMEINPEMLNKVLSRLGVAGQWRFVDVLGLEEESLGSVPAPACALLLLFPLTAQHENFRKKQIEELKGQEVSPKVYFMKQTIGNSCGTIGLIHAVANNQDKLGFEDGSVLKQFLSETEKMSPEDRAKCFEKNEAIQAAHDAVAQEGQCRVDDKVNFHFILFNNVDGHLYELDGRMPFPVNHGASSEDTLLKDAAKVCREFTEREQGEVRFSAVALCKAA
Procedure, shortened: as §1

[6] = molecular target: T4, UCHL3 (UniProt P15374)
T4 sequence (whole entry): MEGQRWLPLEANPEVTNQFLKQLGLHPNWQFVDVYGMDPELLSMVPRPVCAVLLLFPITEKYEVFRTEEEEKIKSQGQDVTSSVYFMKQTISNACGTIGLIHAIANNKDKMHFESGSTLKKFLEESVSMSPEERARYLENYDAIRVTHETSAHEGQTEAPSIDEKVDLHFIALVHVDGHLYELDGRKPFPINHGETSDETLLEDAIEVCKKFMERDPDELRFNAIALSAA
Procedure, shortened: as §1

[7] = molecular target: T5, UCHL5 (UniProt Q9Y5K5)
T5 sequence (whole entry): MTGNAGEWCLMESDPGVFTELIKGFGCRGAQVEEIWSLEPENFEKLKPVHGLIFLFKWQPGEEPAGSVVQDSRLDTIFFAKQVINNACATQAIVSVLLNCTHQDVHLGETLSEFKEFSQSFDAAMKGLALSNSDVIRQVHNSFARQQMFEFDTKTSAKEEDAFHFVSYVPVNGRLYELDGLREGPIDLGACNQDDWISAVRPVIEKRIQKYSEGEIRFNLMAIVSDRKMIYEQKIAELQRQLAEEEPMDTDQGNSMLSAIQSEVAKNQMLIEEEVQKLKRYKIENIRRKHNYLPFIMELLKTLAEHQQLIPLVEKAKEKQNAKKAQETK
Procedure, shortened: as §1

[8] = molecular target: USP10 (UniProt Q14694)
Sequence of USP10 (Q14694 whole entry): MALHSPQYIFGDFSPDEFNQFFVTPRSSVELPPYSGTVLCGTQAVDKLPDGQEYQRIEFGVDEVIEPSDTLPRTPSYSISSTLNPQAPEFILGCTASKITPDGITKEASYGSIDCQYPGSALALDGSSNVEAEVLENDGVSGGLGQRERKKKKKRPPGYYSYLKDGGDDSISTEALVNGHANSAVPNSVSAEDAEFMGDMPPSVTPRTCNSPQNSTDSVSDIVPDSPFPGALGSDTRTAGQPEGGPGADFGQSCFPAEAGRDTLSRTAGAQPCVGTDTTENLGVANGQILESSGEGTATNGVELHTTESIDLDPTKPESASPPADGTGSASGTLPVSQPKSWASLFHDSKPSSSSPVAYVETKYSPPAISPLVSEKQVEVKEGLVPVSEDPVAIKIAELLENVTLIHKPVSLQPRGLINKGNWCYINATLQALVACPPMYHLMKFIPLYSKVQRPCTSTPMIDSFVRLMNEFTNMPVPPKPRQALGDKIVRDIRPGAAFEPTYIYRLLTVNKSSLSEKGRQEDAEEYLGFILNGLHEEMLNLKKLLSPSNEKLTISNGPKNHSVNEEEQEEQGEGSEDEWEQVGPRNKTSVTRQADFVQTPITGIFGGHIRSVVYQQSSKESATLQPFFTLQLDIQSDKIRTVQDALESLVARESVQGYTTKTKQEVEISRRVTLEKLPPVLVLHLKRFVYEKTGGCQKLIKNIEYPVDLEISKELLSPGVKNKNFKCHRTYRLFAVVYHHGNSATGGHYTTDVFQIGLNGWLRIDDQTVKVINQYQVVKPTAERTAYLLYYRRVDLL
Procedure, shortened: as §1

[9] = molecular target: T6, USP15 (UniProt Q9Y4E8)
T6 sequence (whole entry): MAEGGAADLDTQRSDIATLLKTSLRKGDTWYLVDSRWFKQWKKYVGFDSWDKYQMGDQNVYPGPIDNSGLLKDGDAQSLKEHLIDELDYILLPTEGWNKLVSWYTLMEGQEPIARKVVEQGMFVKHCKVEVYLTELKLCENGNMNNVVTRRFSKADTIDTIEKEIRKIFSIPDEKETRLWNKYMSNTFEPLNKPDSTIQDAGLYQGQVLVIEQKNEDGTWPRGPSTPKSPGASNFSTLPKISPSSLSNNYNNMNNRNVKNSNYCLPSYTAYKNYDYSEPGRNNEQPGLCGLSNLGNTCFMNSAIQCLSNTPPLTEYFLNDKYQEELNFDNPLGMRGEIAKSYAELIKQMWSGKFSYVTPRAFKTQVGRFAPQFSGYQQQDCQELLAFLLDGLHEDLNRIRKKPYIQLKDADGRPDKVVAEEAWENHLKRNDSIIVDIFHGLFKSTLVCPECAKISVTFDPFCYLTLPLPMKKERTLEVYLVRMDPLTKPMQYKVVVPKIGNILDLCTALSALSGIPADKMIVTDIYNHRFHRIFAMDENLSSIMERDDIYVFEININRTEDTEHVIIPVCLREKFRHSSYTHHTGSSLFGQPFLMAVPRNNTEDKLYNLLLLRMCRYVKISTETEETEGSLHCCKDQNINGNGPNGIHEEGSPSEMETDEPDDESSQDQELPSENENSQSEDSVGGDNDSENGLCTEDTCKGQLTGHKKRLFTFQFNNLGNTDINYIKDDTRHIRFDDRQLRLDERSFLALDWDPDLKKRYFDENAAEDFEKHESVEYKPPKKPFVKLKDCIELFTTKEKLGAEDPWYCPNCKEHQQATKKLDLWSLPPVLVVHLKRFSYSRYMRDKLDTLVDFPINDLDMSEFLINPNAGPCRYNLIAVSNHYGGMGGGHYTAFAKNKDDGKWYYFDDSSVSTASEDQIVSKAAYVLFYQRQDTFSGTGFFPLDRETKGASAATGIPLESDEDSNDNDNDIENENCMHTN
Procedure, shortened: as §1

[10] = molecular target: USP16 (UniProt Q9Y5T5)
Sequence of USP16 (Q9Y5T5 whole entry, looked up): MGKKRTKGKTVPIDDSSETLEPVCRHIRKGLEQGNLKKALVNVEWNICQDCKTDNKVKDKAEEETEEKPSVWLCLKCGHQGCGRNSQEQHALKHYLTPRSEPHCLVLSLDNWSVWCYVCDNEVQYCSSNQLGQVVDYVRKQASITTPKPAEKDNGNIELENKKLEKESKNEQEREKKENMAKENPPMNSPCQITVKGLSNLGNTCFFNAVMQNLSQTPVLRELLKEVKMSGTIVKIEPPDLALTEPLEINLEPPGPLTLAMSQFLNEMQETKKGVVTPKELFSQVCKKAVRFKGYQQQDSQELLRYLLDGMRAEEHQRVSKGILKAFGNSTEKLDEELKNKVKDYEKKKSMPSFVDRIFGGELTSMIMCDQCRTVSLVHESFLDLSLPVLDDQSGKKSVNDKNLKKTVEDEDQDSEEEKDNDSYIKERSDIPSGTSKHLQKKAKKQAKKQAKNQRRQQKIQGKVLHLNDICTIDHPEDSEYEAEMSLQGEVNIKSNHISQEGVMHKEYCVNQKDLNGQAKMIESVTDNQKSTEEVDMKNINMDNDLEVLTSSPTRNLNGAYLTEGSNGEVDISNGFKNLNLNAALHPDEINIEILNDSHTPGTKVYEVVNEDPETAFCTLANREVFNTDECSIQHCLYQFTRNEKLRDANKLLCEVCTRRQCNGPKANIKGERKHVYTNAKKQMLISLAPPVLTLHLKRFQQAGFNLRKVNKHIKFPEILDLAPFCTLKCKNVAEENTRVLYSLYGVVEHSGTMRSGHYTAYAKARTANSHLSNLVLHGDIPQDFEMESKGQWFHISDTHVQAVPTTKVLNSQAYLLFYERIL
Procedure, shortened: as §1

Measured: log2 ratio of Biotin-Ahx-Ub-VS probe labelling

Cl.O=C(CCl)NCCN1CCc2ccccc21
inactive: [1] -0.983 | [2] -0.675 | [3] 0.014 | [4] -0.0696 | [6] -0.556 | [8] -0.344 | [9] -0.991 | [10] -0.252
active: [5] -2.25 | [7] -1.03
